The record followed here is PubChem BioAssay (NCI).

The structures appear in SMILES notation. About 79,000 compounds went through this panel and 15% of them were active in at least one assay; those are over-represented in the sample as a whole. Unmarked numbers belong to inactive results. The source made the active and inactive calls. No stated cut-off is given here; in the data, active means growth inhibition above about 70%; inactive means the rest.

A short description of assay [1]: NCI Yeast Anticancer Drug Screen. Data for the rad50 strain (AID 155).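 Further: 0% = growth of vehicle-only cultures of the same strain.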 The conditions noted are these: S. cerevisiae rad50 strain growth inhibition; at 50.0 µM; active compounds read high. In short, it runs like this: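 Yeast carrying a defined DNA repair defect were exposed to test compounds, and growth was compared with vehicle-treated controls to give percent inhibition.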

A short description of assay [2]: NCI Yeast Anticancer Drug Screen. Data for the mec2-1 strain (AID 157). The conditions noted are these: S. cerevisiae mec2-1 strain, at 50.0 µM, active compounds read high. In short, it runs like this:
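Test agents were screened against the mec2-1 yeast strain, with defined DNA repair or cell cycle alteration. Growth was scored as inhibition against vehicle-only controls.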

The nature of assay [3]: NCI Yeast Anticancer Drug Screen. Data for the sgs1 mgt1 strain (AID 161).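 Further: 0% = growth of cultures given vehicle only.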 The note with it: S. cerevisiae sgs1 mgt1 strain, at 50.0 µM, active compounds read high. In short, it runs like this: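 Mutant yeast exposed to compound; growth scored against vehicle-only wells.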
Assay [4] in a line: NCI Yeast Anticancer Drug Screen. Data for the cln2 rad14 strain (AID 165).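 Further: 0% = growth equal to vehicle treated cultures.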 The conditions noted are these: S. cerevisiae cln2 rad14 strain, at 50.0 µM, active compounds read high. In short, it runs like this: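 Growth of compound-exposed yeast (cln2 rad14 genotype) measured and expressed as inhibition relative to vehicle.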
Assay [5] in a line: NCI Yeast Anticancer Drug Screen. Data for the bub3 strain (AID 167). The note with it: S. cerevisiae bub3 mutant strain, at 50.0 µM, active compounds read high. In short, it runs like this:
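Compounds were applied to a genetically altered yeast strain carrying a cell-cycle control defect. Growth inhibition was scored against vehicle-treated controls.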

Assay [6] can be described thus: NCI Yeast Anticancer Drug Screen. Data for the mlh1 rad18 strain (AID 175). The note with it: S. cerevisiae mlh1 rad18 strain growth inhibition; at 50.0 µM; active compounds read high. The essentials: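 In this whole-cell yeast screen, a strain with altered DNA damage repair is challenged with compound, and its growth is measured against matched vehicle-treated controls.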

For the compound `Cc1cc(NC(=S)Nc2ccccc2)c(NC(=S)Nc2ccccc2)cc1C`, the growth inhibition was 2.1% in assay [1]; -25.2% in assay [2]; 1.55% in assay [3]; 6.7% in assay [4]; 3.2% in assay [5]; 3.2% in assay [6].

`C/C=C/[C@@]1(OC(=O)c2ccccc2)C[C@@H]2CCCC[C@@H]21`: the growth inhibition in assay [1] was 35.4%; in assay [2] it was 11.1%; in assay [3], 37.4%; in assay [4], 23.3%; in assay [5], 12.9%; in assay [6] it was 31.6%.

`CC(/C=C/C=C/C=C/C=C/C=C/C(O)=C1/C(=O)C(CCC(=O)O)N(C)C1=O)=C\C(C)C(OC1CC(O)C(O)C(C)O1)C(C)C` (configuration not stated): the growth inhibition in assay [1] was -11.6%; in assay [2], -28.6%; in assay [3] it was -1.7%; in assay [4], 3.35%; in assay [5], -10.1%; in assay [6], -2.65%.

As to `CCCCOC(=O)NC`, the growth inhibition in assay [1] was 44.6%; in assay [2], -6.7%; in assay [3] it was 12.8%; in assay [4], -15.9%; in assay [5], 7.85%; in assay [6] it was 22.2%.

As to `O=C1C2C3CC4C5CC(C1C53)C42` (configuration not stated), the growth inhibition in assay [1] was 4.85%; in assay [2], -7.45%; in assay [3] it was 3.35%; in assay [4], 5.05%; in assay [5], -5.4%; in assay [6] it was 1.7%.

On to `O=P(Nc1ccc(Cl)cc1)(Nc1ccc(Cl)cc1)N1CCCCC1`, for which the growth inhibition is 23% in assay [1]; -45.1% in assay [2]; 5.8% in assay [3]; -21% in assay [4]; 19.9% in assay [5]; 9.2% in assay [6].

Consider `O=C(c1nc2ccc(Cl)cc2[nH]c1=O)C(O)c1ccc2c(c1)OCO2` (configuration not stated), for which the growth inhibition in assay [1] was -10.9%; in assay [2], -10.2%; in assay [3], -3.85%; in assay [4], 21.1%; in assay [5] it was -13.2%; in assay [6] it was 5.2%.

In the case of `Cc1ccc(N=C(c2ccccc2)c2ccc([N+](=O)[O-])cc2)cc1`, the growth inhibition in assay [1] was -16.6%; in assay [2], -7.05%; in assay [3], -21.7%; in assay [4], -26.9%; in assay [5] it was 21.4%; in assay [6], -11.8%.

For `C=COC(=O)N1CCCCC1`, the growth inhibition was -5.75% in assay [1]; 15.8% in assay [2]; 0.5% in assay [3]; -13.7% in assay [4]; -30.1% in assay [5]; 27.4% in assay [6].

As for `CCCCCCCCCCCCCCCCn1cnc2c(Cl)ncnc21`, the growth inhibition in assay [1] was 23.2%; in assay [2] it was 3.9%; in assay [3], -19.5%; in assay [4], 12.8%; in assay [5] it was -2.6%; in assay [6], 2.55%.

On to `CCCC(=O)Oc1cccc(C)c1`, for which the growth inhibition in assay [1] was 15.7%; in assay [2], 4.75%; in assay [3] it was 0.1%; in assay [4], 14.6%; in assay [5] it was 0.1%; in assay [6] it was -17.8%.

As to `Nc1nc(N)c2nc(-c3ccc([N+](=O)[O-])cc3)c(=O)[nH]c2n1`, the growth inhibition in assay [1] is -9.75%; in assay [2], -8.5%; in assay [3], -2.05%; in assay [4], -11.3%; in assay [5], 29.2%; in assay [6], 14.7%.

With `NNC(=O)c1nc[nH]c1C(=O)NN`, the growth inhibition in assay [1] was 2.95%; in assay [2] it was -2.6%; in assay [3], 21.5%; in assay [4], -14.3%; in assay [5], -7.6%; in assay [6], 32%.

On to `O=C(O)C1(N(CCO)CCO)CCCC1`, for which the growth inhibition is -15.6% in assay [1]; -11.7% in assay [2]; 3.4% in assay [3]; -35.3% in assay [4]; -11.2% in assay [5]; -1.65% in assay [6].

In the case of `CC[n+]1ccc2cc(OC)c(OC)cc2c1Cc1ccc(OC)c(OC)c1`, the growth inhibition in assay [1] is -18%; in assay [2], -5.55%; in assay [3], -5.85%; in assay [4], -34%; in assay [5], -1.2%; in assay [6] it was -16.1%.

In the case of `O=C(c1ccc(F)cc1)c1c[nH]c(=O)[nH]c1=O`, the growth inhibition in assay [1] is -0.45%; in assay [2] it was -18.1%; in assay [3], -7.85%; in assay [4], -6.85%; in assay [5], 2.6%; in assay [6], -33.2%.

For the compound `O=C(NNc1ccccc1)/C(=C/c1ccc2c(c1)OCO2)NC(=O)c1ccccc1`, the growth inhibition in assay [1] is 15.8%; in assay [2], 9.5%; in assay [3] it was -29.6%; in assay [4], -6.2%; in assay [5] it was 1.35%; in assay [6], 4.55%.

Consider `OCC(O)C(OC1OC(CO)C(O)C(O)C1O)C(O)c1cnn(-c2ccccc2)n1` (configuration not stated), for which the growth inhibition in assay [1] was -0.05%; in assay [2] it was 8.6%; in assay [3], -24.3%; in assay [4], -14.7%; in assay [5] it was -1.5%; in assay [6], 15.2%.

On to `O=C(CCCCCCCCC(=O)NCC1(c2ccccc2)CCNCC1)NCC1(c2ccccc2)CCNCC1`, for which the growth inhibition was -27.5% in assay [1]; -23.6% in assay [2]; -15.2% in assay [3]; -3.25% in assay [4]; -23.9% in assay [5]; -11.2% in assay [6].

In the case of `CCN(CC)CCN1C(=O)C(=O)N(c2cccc3ccccc23)C1=O`, the growth inhibition in assay [1] is -26.9%; in assay [2], -15.7%; in assay [3], -14.9%; in assay [4], -14.2%; in assay [5], -31.9%; in assay [6] it was -10.2%.

For the compound `Cc1ccc([N+](=O)[O-])cc1NC(=O)NCCO`, the growth inhibition in assay [1] was 1.15%; in assay [2], 1.6%; in assay [3] it was -6.3%; in assay [4], -71%; in assay [5] it was 1%; in assay [6], -1.75%.

For `CC(C)(C)OC(=O)CN1C(=O)CCC1=O`, the growth inhibition is 6.25% in assay [1]; 8.65% in assay [2]; 20.2% in assay [3]; -26.1% in assay [4]; 4.45% in assay [5]; -5.15% in assay [6].

In the case of `COC(=O)C(c1ccccc1)S(=O)(=O)c1ccccc1` (configuration not stated), the growth inhibition in assay [1] is -2.75%; in assay [2], -13.3%; in assay [3] it was 3.6%; in assay [4], -2.75%; in assay [5], -21.4%; in assay [6] it was -5.5%.

For `CCCC(=O)NS(=O)(=O)c1ccc(C)cc1`, the growth inhibition in assay [1] is 2.85%; in assay [2] it was 7.3%; in assay [3], 3.45%; in assay [4], -24.9%; in assay [5], 0.25%; in assay [6], 5.75%.

Regarding `C=Cc1ccc(C)[n+](C[Si](C)(C)O[Si](C)(C)C)c1`, the growth inhibition in assay [1] was -7.75%; in assay [2] it was -39%; in assay [3], -8.95%; in assay [4], 19.4%; in assay [5] it was -22.9%; in assay [6], -20.7%.

For the compound `COc1ccc2nc3cc([N+](=O)[O-])ccc3c(Nc3ccc(S(=O)(=O)NC(C)=O)cc3)c2c1`, the growth inhibition in assay [1] is 76.3% (active); in assay [2] it was 36.4%; in assay [3] it was 67.8%; in assay [4], 36%; in assay [5], 64.5%; in assay [6], 75.2% (active).

With `CCC(=O)Oc1ccc(C(C)(C)CC(C)(C)C)cc1`, the growth inhibition in assay [1] is 32.2%; in assay [2], -8.85%; in assay [3] it was 34%; in assay [4], -7.05%; in assay [5], 6.05%; in assay [6], 51.7%.

Consider `O=C(c1ccc(Cl)cc1)N(C(=S)N1CCN(c2ccccn2)CC1)C1CCCCC1`, for which the growth inhibition in assay [1] is 4.5%; in assay [2], 13.7%; in assay [3], 15.3%; in assay [4], 6.85%; in assay [5] it was -16.6%; in assay [6], 19.4%.

For `Nc1[nH]c(=O)nc2c1ncn2C1OC(CO)C(O)C1O` (configuration not stated), the growth inhibition is -10.3% in assay [1]; -27.6% in assay [2]; -12.3% in assay [3]; -3.65% in assay [4]; -4.25% in assay [5]; -10.2% in assay [6].

In the case of `c1ccc(-c2cc(-c3cc(-c4ccccc4)n[nH]3)[nH]n2)cc1`, the growth inhibition in assay [1] was -9.95%; in assay [2], -8.15%; in assay [3] it was -21.4%; in assay [4] it was -19.2%; in assay [5], -16.6%; in assay [6], -37.1%.

As to `COc1ccc2ccc3cccnc3c2n1`, the growth inhibition in assay [1] is 45.2%; in assay [2], 22.1%; in assay [3] it was 40.9%; in assay [4], -2.35%; in assay [5] it was 26.2%; in assay [6], 2%.

On to `COc1ccc(/C=C/c2onc3c(=O)n(C)nc(-c4ccccc4)c23)cc1`, for which the growth inhibition in assay [1] was -22.4%; in assay [2] it was -25.1%; in assay [3], -9.2%; in assay [4] it was -11.4%; in assay [5], -2.55%; in assay [6], -26.2%.

As for `NC(=O)CCC(NS(=O)(=O)c1ccc(NC(=O)c2ccccc2)cc1)C(=O)O` (configuration not stated), the growth inhibition was 4% in assay [1]; -4.1% in assay [2]; -22.9% in assay [3]; 19.6% in assay [4]; -5.7% in assay [5]; -1.95% in assay [6].

Regarding `COc1cccc2c1OCC1Cc3ccccc3OC21` (configuration not stated), the growth inhibition in assay [1] was 72.2% (active); in assay [2], 45%; in assay [3], 85.7% (active); in assay [4] it was 72.2% (active); in assay [5] it was 51.8%; in assay [6], 95.7% (active).

`OC(C1CCCCCCCCCC1)C(O)C1CCCCCCCCCC1` (configuration not stated): the growth inhibition in assay [1] was -35.5%; in assay [2], -38.6%; in assay [3] it was 2.8%; in assay [4], 15.3%; in assay [5], -38%; in assay [6], -8.85%.

As for `O=[N+]([O-])[C@@H]1C[C@@H]2C=C[C@H]1CC2`, the growth inhibition in assay [1] was 10.1%; in assay [2], 0.2%; in assay [3], 2.6%; in assay [4], -1.3%; in assay [5], 0.3%; in assay [6], 0.15%.

Take `CCCCCCCNc1nc(N)nc(Cl)n1`: the growth inhibition is -0.15% in assay [1]; -4.6% in assay [2]; 5.75% in assay [3]; 8.75% in assay [4]; -9.4% in assay [5]; 10.9% in assay [6].
